# Screening data from PubChem BioAssay.
# Compounds with a hit are over-represented: about 7.3% of the library has one in this group of screens.
# Vaccinia mCherry: inhibitors of vaccinia virus infection (mCherry reporter signal) | Vaccinia virus mCherry reporter infection, fluorescence | Potency, µM (titrated, usually from 36.5 µM), for inactives: top-dose activity change, negative = inhibition, actives largely listed as inhibitors | AID 720579 | hit rate 0.63% among 310,000; calls by dose curve; tested in A549 cells; note: potency is the fitted concentration of half-maximal effect; nearly all actives have a fitted effect of over 35% in size
# FMDV inh: antivirals against foot and mouth disease virus; FMDV antiviral cell-based qHTS; Potency, µM (top dose mostly 57.9 µM), inactives show top-dose activity change, negative = inhibition, actives largely listed as inhibitors; AID 1159524; hit rate 1.2% among 410,000; calls by dose curve; tested in HEK293T cells; note: read-out not given here; potency is the fitted concentration of half-maximal effect; nearly all actives have a fitted effect of over 45% in size
# HCMV inh: blocks human cytomegalovirus replication; HFF cells, HCMV-luciferase reporter, 72 h; hits give low values; activity change, negative = inhibition, % at 57.5 µM; hit rate 4.5% among 410,000; AID 1259415; in the data active = activity change below about -60%; inconclusive = no clear call, values can overlap the other calls; inactive = above about -39%
#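 Inhibition of viral replication was scored as loss of reporter luminescence in HFFs infected with HCMV-luciferase (MOI 1 PFU/cell) for 72 h; compounds tested at 2 doses, normalized to buffer and Salinomycin controls.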
# HCV inhibitor: inhibitors of hepatitis C virus infection; Huh7.5.1 HCVcc-Cre infection, luciferase reporter, 44 h; Potency, µM (highest dose often 41.8 µM), inactives show at the top dose activity change, negative = inhibition, usual class: inhibitors; hit rate 3.4% among 340,000; active = well fitted inhibition curve with a large enough effect; inconclusive = small, poorly fitted or top-dose-only effect, or another doubt; inactive = no such curve, though single readings can be large or run the other way; note: potency is the fitted concentration of half-maximal effect
#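 A cell-based infection assay in which seeded cells (1,000 per well) receive test compound after 4 h, are inoculated with HCVcc-Cre at approximately 0.5 moi, and are incubated 44 h before luminescence detection.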
# VACV Venus inh: inhibitors of vaccinia virus (Venus reporter). Vaccinia virus Venus reporter expression, fluorescence. Potency, µM (top dose mostly 36.5 µM), for inactives: at the top dose activity change, negative = inhibition, hits mostly inhibitors. hit rate 0.46% among 330,000. AID 720580; calls by dose curve; tested in A549 cells; note: potency is the fitted concentration of half-maximal effect; nearly all actives have a fitted effect of over 30% in size
# Active calls of the source: *; i = inactive; u = inconclusive; x = no result shown; ! = a repeat was not active; [ ] = another dose, or the depositor's remark. % is set by controls: 0 for no effect and ±100 for the full control effect.
SMILES,Vaccinia mCherry,FMDV inh,HCMV inh,HCV inhibitor,VACV Venus inh
Cc1ccc2nc(-c3ccc4c(c3)OCCO4)cn2c1,i,3.2µM*,-103*,-10%,-18%
Cc1ccn2c(Nc3c(C)cccc3C)c(-c3ccc(Cl)s3)nc2c1,-16%,u,-12,x,-11%
COCCNC(=O)CSc1nnc2[nH]c(=O)cc(C)n12,-9%,-15%,16,x,1%
CC(=O)C1CN(S(=O)(=O)c2ccc(C)cc2)C(c2ccccc2)CC1C (stereo unspecified),-8%,2%,-60*,x,-3%
COc1cccc(-c2noc(C3CCCN(C(=O)CC(C)(C)C)C3)n2)c1 (stereo unspecified),x,5%,56,10µM*,x
COC(=O)[C@]1(C#N)CC(=O)N([C@H](c2ccccc2)[C@@H](O)c2ccccc2)[C@@H]1c1ccccc1,x,x,-18,x,x
CCC(=O)N(C1=C(NC)C(=O)c2ccccc2C1=O)C(C)C,u,-17%,-78*,u,u
Cc1ccc(NNc2c(C)nc3ccccc3nc2=O)cc1,u,19%,-67*,-9%,-17%
CC1=Nc2ccccc2N=C(NC(=O)c2ccccc2)C1c1ccc(Cl)cc1 (stereo unspecified),-25%,-17%,-63*,-24%,-5%
O=C(CCCn1c(=O)[nH]c2cc(Cl)ccc2c1=O)NCCCN1CCCC1,x,-2%,9,12%,-8%
O=C1CSC(=S)N1c1cccc(Br)c1,14%,u,-77*,-5%,9%
CCN(CC)CCn1c(=N)n(CC(O)COc2cccc(C)c2)c2ccccc21 (stereo unspecified),u,u,u,6.3µM*,-23%
NC(=O)c1cc2ccncc2c2ccccc12,-20%,-16%,-99*,-13%,u
Cc1c(C(=O)N2CCN(Cc3ccc4c(c3)OCO4)CC2)sc2ncnc(N3CCN(c4ccccc4)CC3)c12,x,2.5µM*,-86*,u,x
COc1ccc(/C=C/C(=O)Nc2ccc3nc4n(c(=O)c3c2)CCCC4)cc1OC,x,-6%,-34,-28%,x
CN1CCN(c2nccc3[nH]c(-c4ccccc4Cl)nc23)CC1,x,x,-5,x,x
CCNc1c(NC(=O)c2ccccc2OCC)c(=O)oc2ccccc12,-4%,-2%,21,x,0%
Cc1ccc(NC(=O)c2cc(-c3cc(Cl)ccc3C)n[nH]2)cc1NS(C)(=O)=O,-2%,25µM*,-83*,x,-21%
Cc1ccc(C(=O)NNC(=O)c2cccc(Br)c2)cc1,-1%,27%,u,29%,-27%
COc1ccccc1Nc1cc(C)nc(Nc2ccccc2OC)n1,-15%,-23%,-29,2.5µM*,-23%
CCN(C(=O)c1cc2c(C)nc3ccccc3c2o1)c1cc(Cl)ccc1OC,14%,u,u,10µM*,-17%
O=C1c2[nH]nc(-c3ccc(Br)cc3)c2C(c2cccc(O)c2)N1c1ccc(Cl)cc1 (stereo unspecified),u,u,-105*,x,u
COC(=O)COc1ccc(C2Nc3c(Cl)ccc(C(=O)O)c3C3C=CCC32)cc1 (stereo unspecified),2%,8%,-75*,-2%,7%
CC(C)n1c2ccccc2c2cc([N+](=O)[O-])ccc21,-21%,-27%,u,8.9µM*,-15%
O=C(Nc1ccccc1)N1CCCC(c2nc(-c3ccc(F)cc3)no2)C1 (stereo unspecified),-4%,-2%,-9,u,-25%
SMILES,Vaccinia mCherry,FMDV inh,HCMV inh,HCV inhibitor,VACV Venus inh
CC(C)c1ccc(-c2noc(C3CCCN(C(=O)c4ccc(F)cc4F)C3)n2)cc1 (stereo unspecified),x,u,-8,11µM*,x
Clc1ccc(-c2csc3ncnc(Sc4nnnn4-c4ccccc4)c23)cc1,10µM*,x,x,x,u
CCCN1C(=O)C(Cc2nc3ccccc3c(=O)n2CC)c2ccccc21 (stereo unspecified),-1%,-21%,47,x,-15%
Cc1cc(C)nc(NC(=O)c2ccc(C)o2)n1,x,-29%,-98*,5%,x
CCOc1ccccc1NC(=O)Cn1c(=O)n(Cc2ccc(OC)cc2)c(=O)c2oc3ccccc3c21,-16%,-16%,-8,x,-16%
Cc1ccc(C(=O)N(Cc2ccco2)Cc2sccc2C)cc1,2%,26%,-13,x,-8%
O=C(C[n+]1cccc2cc(Cl)ccc21)c1ccc2ccccc2c1,u,x,x,x,350%
CC(C)[C@H](NC(=O)c1cc2cc(Cl)ccc2n1C)C(=O)N1CCC(C(=O)O)CC1,i,-11%,-33,1%,0%
COc1ccc(/C=C2\SC(=O)N(CCC(=O)N3CCCCC3CCO)C2=O)cc1 (stereo unspecified),-3%,-14%,-7,u,-13%
COc1ccccc1N1CCN(C(=O)CN2C(=O)c3cccc4cccc(c34)C2=O)CC1,-16%,u,-3,u,-2%
O=C(CCCn1c(=O)c2ccccc2n(Cc2ccc(F)cc2Cl)c1=O)NCCc1ccc(Cl)cc1,-24%,u,-14,x,-14%
COc1cccc(CN(C)C(=O)c2ccc3nccnc3c2)c1,x,2%,20,-7%,5%
CC(=O)c1cccc(NS(=O)(=O)c2cc(-c3onc(C)c3C)ccc2C)c1,u,6%,-34,x,-19%
COc1cc(OC)cc(-n2c(=O)c3ccccc3n(Cc3ccccc3C#N)c2=O)c1,-17%,-4%,1,x,-9%
Oc1c(Br)cc(Br)cc1/C=N/Nc1ccc(Cl)nn1,-13%,1%,-97*,8%,-7%
Cn1c(=O)c2c(nc(NCc3ccc4c(c3)OCO4)n2Cc2ccccc2)n(C)c1=O,x,u,-19,u,-48%
COc1ccc(CNS(=O)(=O)NCc2ccccc2)cc1OC,-5%,-9%,-18,u,-17%
O=C(Nc1ccc(N2CCOCC2)cc1)c1cccc(S(=O)(=O)N2CCCCC2)c1,-21%,u,-21,10µM*!,-15%
C=C(C)COc1ccc(-c2n[nH]c(C)c2Oc2ccccc2OC)c(O)c1,x,-27%,-20,32µM*,u
CCOc1ccc(NC(=O)c2ccc(OCC3CCCO3)cc2)cc1S(=O)(=O)N(CC)CC (stereo unspecified),-12%,u,0,u,-18%
Cc1ccc(-c2noc(C3CCCN(C(=O)c4ccc(F)cc4F)C3)n2)cc1 (stereo unspecified),x,-29%,-37,u,x
Cc1ccc(N=Nc2c(O)n(CN3CCOCC3)c3ccccc23)cc1,-18%,45%,x,-12%,22%
C/C(=N\NC(=O)COc1cccc(C)c1)c1ccc2ccccc2c1O,x,35%,-77*,11µM*,x
